Shown are actives, neighbours in structure and some others; about 12% of the full set was active somewhere.
AMA1 RON2 block: disrupts binding of P. falciparum AMA1 to RON2 | AlphaScreen AMA1-biotinylated RON2 peptide binding | Potency, µM (doses to about 58.2 µM), inactives show at the top dose activity change, negative = inhibition, usual class: inhibitors | actives 0.2% (n = 360,000) | AID 720542;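 note: 0% = vehicle wells and -100% = peptide control; nearly all actives have a fitted effect of over 45% in size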
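AMA1 (3D7) with his tag at 25 nM final met compounds first, then biotinylated RON2 peptide at 25 nM; detection used donor plus acceptor beads, 10 µg/mL apiece, read by AlphaScreen after 30 min at room temperature.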
SARS PLP yeast: SARS-CoV PLP inhibition in yeast; S. cerevisiae expressing SARS-CoV PLpro, growth rescue; Potency, µM (series often up to 32.9 µM), for the others: top-dose activity, positive = growth rescue, actives largely listed as activators; actives 0.19% (n = 330,000); calls by dose curve; note: 0% is about no effect; nearly all actives have a fitted effect of over 55% in size
NS1 inh: blocks influenza NS1 protein function; actives 0.4% (n = 270,000); Potency, µM (doses to about 46.1 µM), for the others: top-dose activity, positive = more growth; calls by dose curve; note: actives are rising curves; nearly all actives have a fitted effect of over 50% in size
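Growth recovery, yeast-based: influenza A NS1 expressed in S. cerevisiae causes slow growth, and suppressors are detected by OD600. The parent strain without NS1 is used as positive control.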
Pf growth 48h: inhibits P. falciparum growth in the first generation, 48 h | Potency, µM (highest dose often 28.7 µM), for the others: at the highest dose activity change, negative = inhibition, most hits filed as inhibitors | actives 5.9% (n = 310,000) | AID 504832 | P. falciparum luciferase growth in erythrocytes, 48 h; note: % is set by controls: 0 for no effect and ±100 for the full control effect
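In quantitative HTS format, infected erythrocytes bearing luciferase-reporter parasites were treated for a single generation at 37 C. Luminescence after adding detection reagent served as the growth measure.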
HCV inhibitor: HCV inhibition; Huh7.5.1 HCVcc-Cre infection, luciferase reporter, 44 h; actives 3.4% (n = 340,000); AID 651820; Potency, µM (doses to about 41.8 µM), for the others: at the highest dose activity change, negative = inhibition, actives largely listed as inhibitors; note: % is set by controls: 0 for no effect and ±100 for the full control effect
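Cells (1,000/well) were plated 4 h before compound, then infected with HCVcc-Cre virus (~0.5 moi). After 44 h further culture, infection was read as luciferase luminescence following a 15 min substrate incubation at room temperature.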
Pf growth 96h: inhibits malaria parasite growth, 96 h | P. falciparum luciferase reporter growth, 96 h | Potency, µM (top dose mostly 28.7 µM), inactives show top-dose activity change, negative = inhibition, usual class: inhibitors | actives 6.9% (n = 320,000) | AID 504834; note: % is set by controls: 0 for no effect and ±100 for the full control effect
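Parasite growth measured via integrated firefly luciferase reporter in P. falciparum. Infected erythrocytes at 2% hematocrit, 0.05% parasitemia final were treated 96 hours at 37 C under 5% CO2, and luminescence was read.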
Starred values were filed as active, the others as inactive; i = inactive; ? = inconclusive; · = not tested or not shown; [ ] = remark or other dose. Unless noted, calls come from the whole dose curve; as a rule, active = well fitted curve in the direction sought with a large enough effect; inconclusive = small, poorly fitted or top-dose-only effect, or another doubt; inactive = no such curve, though single readings can be large; an effect the other way counts as inactive or inconclusive. Potency is the fitted concentration of half-maximal effect.

SMILES	AMA1 RON2 block	SARS PLP yeast	NS1 inh	Pf growth 48h	HCV inhibitor	Pf growth 96h
COc1ccc(-c2csc(NC(=O)Cc3cc(OC)c(OC)c(OC)c3)n2)cc1OC	-16%	-3%	-18%	?	?	12µM*
Cc1ccc(OCC(=O)Nc2ccc([N+](=O)[O-])cc2)cc1	10%	4%	13%	6%	8%	243%
COC(C(=O)NNC(=O)CCc1ccccc1)c1ccccc1 (stereo unspecified)	50%	0%	·	-30%	8%	-39%
O=C(CSc1nnc(Cc2cc(=O)[nH]c(=O)[nH]2)n1-c1ccc(F)cc1)NC1CCCC1	18%	-8%	8%	·	-2%	5.9µM*
C[C@H]1CN([C@@H](C)CO)C(=O)CCCn2cc(nn2)CO[C@@H]1CN(C)C(=O)Oc1ccccc1	3%	·	·	·	·	·
Cc1ccccc1Cn1c(CN2CCc3ccccc3C2)nc2c1c(=O)n(C)c(=O)n2C	-9%	-21%	?	13µM*	?	?
CCc1noc(C)c1C(=O)N1CCN(S(=O)(=O)c2c(C)c(C)cc(C)c2C)CC1	6%	1%	·	11%	-13%	11%
c1ccc(Nc2ccc(Nc3ccccc3)cc2)cc1	16µM*	-6%	·	-15%	?	?
Cc1cc(C)c2c(N)c3cccc(C)c3nc2n1	7%	?	-10%	4.1µM*	13µM*	6.6µM*
C=CCN1C(=O)/C(=C/c2ccc(O)cc2)S/C1=N/c1nccs1	-9%	-11%	3%	-21%	?	?
COc1cccc(-c2c(C(=O)N/N=C(\C)c3ccc(Cl)s3)nnn2-c2nonc2N)c1	52%	10%	14%	?	-4%	?
CCOC(=O)C1CCN(c2nc(-c3ccccc3)nc3c2oc2ccccc23)CC1	-5%	-5%	-66%	?	-9%	·
CC(=O)Nc1ccc(OS(=O)(=O)c2ccc(Cl)cc2)cc1	1%	0%	-17%	?	4%	28%
CC(C)S(=O)(=O)N1CCCC(c2cc(C(=O)NCc3ccccc3)no2)C1 (stereo unspecified)	-6%	·	·	·	·	·
CCOC(=O)C1=NNC(C(=O)c2ccc(C)cc2)C1c1ccc(OC)cc1 (stereo unspecified)	21%	7%	-3%	12µM*	-8%	·
COc1cccc(-n2cnnc2SC(C)C(=O)NC2CCCC2)c1 (stereo unspecified)	0%	6%	·	?	?	?
COc1cc(C)ccc1OCCOCCOc1ccccc1Br	86%	-5%	-63%	-1%	?	2.6µM*
Cc1cc2ccccn2c1C(=O)c1cccc([N+](=O)[O-])c1	-24%	-1%	·	-3%	2%	16%
COc1ccc(C(=O)CCC(=O)N2CCN(c3ccc(C)cc3)C(C)C2)cc1 (stereo unspecified)	-13%	-11%	-22%	-16%	?	9.3µM*
CC(C)(C)OC(=O)N1CCC(NC(=O)c2[nH]cnc2C(=O)Nc2cccc(Cl)c2)CC1	45%	-1%	·	?	22%	?
CCCCN1C(=O)C(=O)N(CC(=O)c2cc(C)n(-c3cc(C)on3)c2C)C1=O	-4%	1%	·	10µM*	20%	?
CC(=O)c1c(C)oc2ccc(N(C(=O)C3CCCCC3)S(=O)(=O)c3cc([N+](=O)[O-])ccc3C)cc12	-15%	17%	13%	12%	?	3.7µM*
COc1ccc(C2NCc3ccc4c(c3-n3cccc32)OCO4)cc1O (stereo unspecified)	-26%	-10%	-14%	6.6µM*	0.56µM*	·
O=C(Nc1ccc(Cc2nc3ccccc3s2)cc1)c1ccncc1	-3%	-3%	1%	-20%	10µM*	?
CCOC(=O)N1CCN(C(=O)c2oc3ccc(S(=O)(=O)N4CC(C)CC(C)C4)cc3c2C)CC1 (stereo unspecified)	-6%	0%	-42%	?	?	·

Screening data: PubChem BioAssay, National Center for Advancing Translational Sciences (NCATS)
